Assay [1] can be described thus: qHTS assay for small molecule agonists of the p53 signaling pathway (AID 651631; calls by dose curve; further: nearly all actives have a fitted effect of over 15% in size). A digest of the protocol: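 Stably transfected HCT-116 cells (beta-lactamase behind p53 response elements) get compounds after a 5 h settling period; 16 h later at 37 °C, FRET substrate is loaded and fluorescence read after 2 h.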
The nature of assay [2]: qHTS assay for small molecules that induce genotoxicity in human embryonic kidney cells expressing luciferase-tagged ATAD5 (AID 651632). Further: nearly all actives have a fitted effect of over 15% in size. The method in brief: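 Genotoxicity read-out via ATAD5-luciferase: HEK293T cells, 16 hr compound incubation at 37C, Amplite detection.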
On the technique in general: qHTS replaces the single test concentration by a dilution series.

Assay [3] is described as follows: qHTS assay for small molecule agonists of the p53 signaling pathway - cell viability (AID 651633; calls by dose curve;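 further: p53RE-bla HCT reporter cells with a stable beta-lactamase p53 reporter; series mostly up to about 83 µM; nearly all actives have a fitted effect of over 30% in size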). A digest of the protocol: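 p53RE-bla cells were treated with compound for 16 hours at 37 C. Cytotoxicity was then measured as CellTiter-Glo luminescence after 30 min at room temperature.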
The nature of assay [4]: qHTS assay for small molecules that induce genotoxicity in human embryonic kidney cells expressing luciferase-tagged ATAD5 - cell viability (AID 651634; calls by dose curve; further: nearly all actives have a fitted effect of over 25% in size). A digest of the protocol: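 Live-cell protease activity (CellTiter-Fluor, fluorescence) indicates viability. HEK293T cells with luciferase-tagged ATAD5; 15.5 hr compound treatment at 37C.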
A short description of assay [5]: qHTS assay for small molecule disruptors of the mitochondrial membrane potential - cell viability (AID 720634; calls by dose curve;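 further: human HepG2 liver cancer cells; series mostly up to about 83 µM; nearly all actives have a fitted effect of over 20% in size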). A digest of the protocol: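 Human hepatoma HepG2 cells were treated for 1 hr with test chemicals, then given m-MPI dye and CellTiter-Glo. Cell viability reflects luminescence proportional to cellular ATP.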
The nature of assay [6]: qHTS assay for small molecule disruptors of the mitochondrial membrane potential (AID 720635). Further: potency means the concentration at half of the fitted maximal effect. The method in brief:
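HepG2 cells exposed to compound 1 hr at 37C, then Mito-MPS dye 30 min. Ratio read of aggregate (540/590 nm) versus monomer (490/535 nm) fluorescence.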

Assay [7] can be described thus: qHTS assay to test for compound auto fluorescence at 590 nm (red) in HepG2 cells (AID 720674). The method in brief:
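Seeding: 2,000 HepG2 cells/well, MEM/10% FBS, overnight 37 C. Dosing: compound vs DMSO. Incubation: 1 hr, 37 C, 5% CO2. Read: fluorescence 540 ex/590 em, Rose Bengal sodium as red reference.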

Assay [8] can be described thus: qHTS assay to test for compound auto fluorescence at 535 nm (green) in HepG2 cells (AID 720675).
Assay [9] is described as follows: qHTS assay to test for compound auto fluorescence at 460 nm (blue) in HEK293 cells (AID 720678). A digest of the protocol: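 Auto fluorescence in the blue band was quantified as triamterene equivalency. HEK293 cells were seeded at 2,000/well, dosed after a 4-5 hr attachment, and kept overnight at 37C before the 405/460 nm reading.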
Assay [10] can be described thus: qHTS assay to test for compound auto fluorescence at 590 nm (red) in HEK293 cells (AID 720679). A digest of the protocol: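 Autofluorescence equivalency to Rose Bengal sodium, 540/590nm, in HEK293 cells exposed overnight to 23 nL compound per well.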

Inconclusive results are not listed. Active and inactive are the calls of the source. Unless noted, the call rests on the fitted dose curve; in most records, active means well fitted curve in the direction sought with a large enough effect in the repeat runs; inconclusive means weak or mixed curves; inactive means no such curve, though single readings can be large; an effect the other way counts as inactive or inconclusive. Positions of bridges follow the written chain, without caps; N, C: chain ends. Non-standard residues stand in square brackets, D forms with d. Residues, ends and D or L forms follow the SMILES beside them. Orn = NCCC[C@H](N)C(=O)O; Mpa = O=C(O)CCS

Take `Nc1ccn(C[C@@H](CO)OCP(=O)(O)O)c(=O)n1`: the Potency entry in [1], in [2], in [3], in assay [4], in assay [5] and in [6] was “inactive” throughout. Besides, the Potency entry in assay [7], in assay [8], in assay [9] and in assay [10] was “inactive” in each case.

As to `CCOc1ccc(C[C@H]2NC(=O)CCSSC[C@@H](C(=O)N3CCC[C@H]3C(=O)N[C@@H](CCCN)C(=O)NCC(N)=O)NC(=O)[C@H](CC(N)=O)NC(=O)[C@H]([C@@H](C)O)NC(=O)[C@H]([C@@H](C)CC)NC2=O)cc1` ([Mpa][dY](Et)ITNCP[Orn]G-NH2; disulfide 1-6), the Potency result in assay [1], in assay [2], in assay [3], in assay [4], in [5] and in assay [6] was “inactive” each time. Moreover, the Potency result in assay [7], in [8], in assay [9] and in assay [10] was “inactive” throughout.

Consider `Cn1nnnc1SCC1=C(C(=O)O)N2C(=O)[C@@H](NC(=O)[C@H](OC=O)c3ccccc3)[C@H]2SC1`, for which the Potency result in assay [1], in assay [2], in assay [3], in assay [4], in assay [5] and in [6] was “inactive” throughout. Moreover, the Potency entry in assay [7], in assay [8], in [9] and in [10] was “inactive” each time.

As to `c1cnc2cc3c(cc2n1)[C@@H]1CNC[C@H]3C1`, the Potency result in [1], in assay [2], in [3], in assay [4], in assay [5] and in [6] was “inactive” in each case. Moreover, the Potency entry in [7], in assay [8], in assay [9] and in assay [10] was “inactive” each time.

For the compound `NCCC[C@H](N)C(=O)O`, the Potency result in assay [1], in assay [2], in assay [3], in assay [4], in assay [5] and in [6] was “inactive” throughout. The Potency entry in assay [7], in assay [8], in [9] and in assay [10] was “inactive” each time.

In the case of `COc1ccc2c(=O)c(C)c(-c3ccccc3)oc2c1CN(C)C`, the Potency result in assay [1], in assay [2], in assay [3], in assay [4], in [5] and in [6] was “inactive” in each case. Also, the Potency result in assay [7], in assay [8], in assay [9] and in [10] was “inactive” throughout.

In the case of `O=P(O)(O)C(O)(Cc1cnc2ccccn12)P(=O)(O)O`, the Potency entry in assay [1], in assay [2], in [3], in [4], in assay [5] and in assay [6] was “inactive” each time. Also, the Potency entry in assay [7], in assay [8], in [9] and in assay [10] was “inactive” in each case.

Take `COc1ccc(CCNCC(O)COc2cccc(C)c2)cc1OC` (stereo not given): the Potency entry in [1], in [2], in assay [3], in [4], in assay [5] and in [6] was “inactive” throughout. For the same compound, the Potency result in assay [7], in [8], in assay [9] and in [10] was “inactive” each time.

Consider `Cn1nnnc1SCC1=C(C(=O)O)N2C(=O)[C@@H](NC(=O)[C@H](O)c3ccccc3)[C@H]2SC1`, for which the Potency result in assay [1], in [2], in [3], in assay [4], in [5] and in assay [6] was “inactive” each time. Also, the Potency result in assay [7], in [8], in [9] and in assay [10] was “inactive” in each case.

For `O=C(CCCN1CCC(C(=O)c2ccc(F)cc2)CC1)c1ccc(F)cc1`, the Potency entry in assay [1], in [2], in [3], in assay [4], in [5] and in assay [6] was “inactive” in each case. Further, the Potency entry in [7], in [8], in assay [9] and in assay [10] was “inactive” each time.

`O=C(c1cc2ccccc2o1)N1CCN(Cc2ccccc2)CC1`: the Potency result in assay [1], in assay [2], in assay [3], in [4], in assay [5] and in assay [6] was “inactive” each time. In addition, the Potency entry in [7], in assay [8], in assay [9] and in assay [10] was “inactive” throughout.

Take `COC(=O)CCC(=O)CN`: the Potency entry in [1], in assay [2], in assay [3], in assay [4], in [5] and in [6] was “inactive” each time. Also, the Potency result in [7], in assay [8], in assay [9] and in assay [10] was “inactive” in each case.

Regarding `C[N+](C)(CCCCCC[N+](C)(C)C1c2ccccc2-c2ccccc21)C1c2ccccc2-c2ccccc21`, the Potency result in [1], in [2], in [3], in [4], in assay [5] and in [6] was “inactive” in each case. Also, the Potency entry in assay [7], in [8], in assay [9] and in [10] was “inactive” in each case.

For the compound `OC[C@@H](O)C(O)[C@H](O)CO`, the Potency result in [1], in assay [2], in [3], in assay [4], in assay [5] and in assay [6] was “inactive” each time. Moreover, the Potency entry in assay [7], in [8], in [9] and in assay [10] was “inactive” throughout.

Turning to `CC1CC(OC(=O)C(O)c2ccccc2)CC(C)(C)C1` (stereo not given), the Potency entry in assay [1], in assay [2], in assay [3], in assay [4], in assay [5] and in assay [7] was “inactive” each time. Further, the Potency entry in assay [8], in [9] and in assay [10] was “inactive” in each case. In assay [6], the Potency was 13.3 µM (active).

`CC(C)(CO)[C@@H](O)C(=O)NCCC(=O)NCCSSCCNC(=O)CCNC(=O)[C@H](O)C(C)(C)CO`: the Potency result in assay [1], in assay [2], in assay [3], in assay [4], in assay [5] and in assay [6] was “inactive” in each case. The Potency entry in assay [7], in assay [8], in assay [9] and in assay [10] was “inactive” each time.

With `COC(=O)[C@H]1[C@H]2C[C@@H]3c4[nH]c5cc(OC)ccc5c4CCN3C[C@H]2C[C@@H](OC(=O)/C=C/c2cc(OC)c(OC)c(OC)c2)[C@@H]1OC`, the Potency result in assay [1], in [2], in assay [3], in assay [4], in assay [5] and in [6] was “inactive” throughout. Also, the Potency result in assay [7], in assay [8], in assay [9] and in [10] was “inactive” throughout.
